IC90 data for 14 compounds are collected here from ChEMBL document CHEMBL1201862, “PubChem BioAssay data set” (2004).

Only a part of the results of these assays is listed, not drawn at random.

As a reminder, the IC90 is the point of the concentration-response curve where the effect stands at 90%.

The assay deals with T1, Protein RecA (Mycobacterium tuberculosis) (UniProt P9WHJ3).
T1 sequence (whole entry): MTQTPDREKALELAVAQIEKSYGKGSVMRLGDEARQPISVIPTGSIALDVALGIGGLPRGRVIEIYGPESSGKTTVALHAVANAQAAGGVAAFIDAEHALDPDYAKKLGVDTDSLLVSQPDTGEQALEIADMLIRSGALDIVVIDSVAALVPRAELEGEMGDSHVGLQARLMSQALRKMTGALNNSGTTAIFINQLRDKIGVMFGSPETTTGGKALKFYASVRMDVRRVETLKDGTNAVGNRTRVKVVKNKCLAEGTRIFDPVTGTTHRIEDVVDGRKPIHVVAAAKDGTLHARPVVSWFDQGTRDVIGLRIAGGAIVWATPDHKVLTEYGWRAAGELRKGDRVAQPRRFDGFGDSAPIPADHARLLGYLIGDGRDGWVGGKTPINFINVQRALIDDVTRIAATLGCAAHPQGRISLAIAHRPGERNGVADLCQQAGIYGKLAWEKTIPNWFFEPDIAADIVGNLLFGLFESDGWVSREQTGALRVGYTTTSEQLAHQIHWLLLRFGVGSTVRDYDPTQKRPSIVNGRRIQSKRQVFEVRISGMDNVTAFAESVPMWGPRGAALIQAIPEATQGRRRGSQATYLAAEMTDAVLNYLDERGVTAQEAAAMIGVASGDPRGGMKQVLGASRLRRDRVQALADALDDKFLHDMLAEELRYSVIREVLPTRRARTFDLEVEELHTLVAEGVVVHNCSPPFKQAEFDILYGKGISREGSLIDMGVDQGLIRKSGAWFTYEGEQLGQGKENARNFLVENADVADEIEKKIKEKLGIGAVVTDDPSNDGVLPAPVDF
In words: M. tuberculosis H37Rv growth inhibition, dose response, strain H37Rv (AID 489010).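 Further: whole Mycobacterium tuberculosis cells grown in culture and not purified RecA protein.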 The assay is classed as functional.
`Cc1ccc(N(C(=O)CCl)C(C(=O)NC2CCCCC2)c2cccnc2)cc1C` (centres undefined): the 90% effect concentration (IC90) is 30.1 µM (active). Then `Cc1ccc(CS(=O)(=O)c2ncc(Cl)c(C(=O)Nc3nnc(C(C)C)s3)n2)cc1`, with > 100 µM (active); and `CC(CCc1ccccc1)NC(=O)COC(=O)c1cc(NS(=O)(=O)c2ccc(Cl)c([N+](=O)[O-])c2)ccc1O` (centres undefined), with > 100 µM (active). Then `COC(=O)c1c(C)oc2ccc(N(C(=O)c3ccncc3)S(=O)(=O)c3ccc4ccccc4c3)cc12`, with > 100 µM (active); and `Cc1ccc(-n2nnc3c(SCC(=O)NCC4CCCO4)ncnc32)cc1` (centres undefined), with > 100 µM (active); and `O=C(NC1CCCCC1)C(c1cccnc1)N(C(=O)CCl)c1cccc(Cl)c1` (centres undefined), with 28 µM (active). The same measure for `CSc1nnc(NC(=O)c2nc(S(=O)(=O)Cc3ccccc3F)ncc2Cl)s1`: > 100 µM (active); for `CC1=NNC(=O)C1Cc1c(Cl)cccc1Cl` (centres undefined): > 100 µM (active). Consider `COc1cccc(N(C(=O)CCl)C(C(=O)NCCc2ccccc2)c2cccs2)c1` (centres undefined), for which the IC90 was 32 µM (active). The same measure for `C/C(=N\NC(=O)c1ccncc1)c1cc2ccccc2oc1=O`: 0.43 µM (active); for `CC(C)(C)c1csc(Sc2ccc([N+](=O)[O-])cn2)n1`: > 100 µM (active). Then `COc1ccc(C(=O)c2c(C(F)(F)F)oc3c2C(=O)c2ccccc2C3=O)cc1OC`, with 13.8 µM (active). For `COC(=O)c1sc(-c2ccc(C(C)(C)C)cc2)cc1NC(=O)/C=C/C(=O)O`, the IC90 is 42.7 µM (active). Then `CC(=O)n1cc(N(C(=O)CCl)c2ccccc2)c2ccccc21`, with 5.8 µM (active).
